Compound activity as filed in PubChem.
Sampled rows, rich in hits. Any-hit rate of the full collection: about 4.7%.
Efflux pump inh: antifungal efflux pump inhibition, Nile Red retention; inhibition, % at 10 µM; S. cerevisiae Candida pump triplex; 0.44% of 330,000 active;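 active means plate passing quality check with inhibition over a set limit, or well fluorescence over plate mean plus 4 SD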;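 further: Nile Red retained in pooled yeast measured as flow cytometry median fluorescence; 0% = buffer negative control and 100% = Enniatin B positive control; higher means more Nile Red kept so more efflux inhibition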
eIF4H FP inh: inhibitors of RNA binding by human eIF4H | Q15056 | eIF4H fluorescence polarization binding assay | inhibition, % at 35 µM | 0.94% of 290,000 active;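 further: calls also rest on retests at 20 µM and on dose response follow-up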
PABP polyA inh: PABP-poly(A) binding inhibition. P11940. PABP-poly(A) RNA binding, fluorescence polarization. inhibition, % at 35 µM. 1% of 290,000 active. AID 2014;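 further: calls also rest on retests at 20 µM and on dose response follow-up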
PABP1 MLLE inh: blocks PAM2 peptide binding to the PABP1 MLLE domain; P11940; GST-MLLE / FITC-PAM2 fluorescence polarization; inhibition, % at 20 µM; 0.36% of 360,000 active; in the data active means inhibition above about 35%, passing the limit was not always enough;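 further: plate controls were DMSO wells with GST-MLLE for no effect and wells lacking GST-MLLE protein for full effect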
SUMO HTRF inh: inhibitors of human SUMOylation (UBC9). HTRF SUMOylation assay, SAE1/SAE2 + UBC9, in vitro. inhibition, % at 35 µM. 0.36% of 290,000 active. AID 2006; in the data active means inhibition above about 50%, passing the limit was not always enough; inconclusive means no clear call, values can overlap the other calls
Target sequence (P63279 whole entry, looked up): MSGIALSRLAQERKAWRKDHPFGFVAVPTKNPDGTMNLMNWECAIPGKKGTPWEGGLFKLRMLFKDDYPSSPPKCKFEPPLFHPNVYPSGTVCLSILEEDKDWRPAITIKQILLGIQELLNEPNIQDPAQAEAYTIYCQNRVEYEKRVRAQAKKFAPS
ALR H2O2 inh: human ALR oxidase inhibition via reduced H2O2 | AID 485317 | purified ALR, DTT oxidation, H2O2 HRP-luminol luminescence | 3.8% of 290,000 active | inhibition, % (test concentration not listed);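 active means mean replicate inhibition above about 79%, with every replicate also reaching it, limit read from the data; inconclusive means only one of the two criteria met; inactive means mean below limit and not every replicate reaching it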
Target sequence (P55789 whole entry, looked up): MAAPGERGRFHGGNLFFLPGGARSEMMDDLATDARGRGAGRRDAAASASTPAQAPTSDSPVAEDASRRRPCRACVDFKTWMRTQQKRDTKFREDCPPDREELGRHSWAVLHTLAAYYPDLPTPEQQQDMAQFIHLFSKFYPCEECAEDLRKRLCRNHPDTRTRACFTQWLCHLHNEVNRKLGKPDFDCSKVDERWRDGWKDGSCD
* hit, by the source's call; ? = inconclusive; / = no result given; + = active, no number. Unless noted, how the calls were made is not given here.

SMILES | Efflux pump inh | eIF4H FP inh | PABP polyA inh | PABP1 MLLE inh | SUMO HTRF inh | ALR H2O2 inh
Cn1c(=O)n(C)c2cc(N3CCCC3)c(NC(=O)c3cccc(F)c3)cc21 | -0.1 | -8.0 | -4.6 | 0.0 | 11.7 | /
CCOc1ccc(/C=N/NC(=O)C2(O)c3ccccc3-c3ccccc32)cc1 | -0.1 | -4.6 | 2.9 | 17.0 | -1.0 | -4.7
Cc1cc([N+](=O)[O-])nn1CC(=O)N/N=C/c1ccccc1O | -0.1 | 15.2 | -5.1 | 11.6 | 5.0 | 3.8
COCc1ccc(CN2CCc3c([nH]c4ccccc34)C2CC(C)C)o1 (stereo not given) | -0.2 | 67.4 | 119.2* | -12.8 | 7.9 | 53.5
COc1ccc(N/N=C(/C#N)S(=O)(=O)C(C)(C)C)cc1 | 0.1 | -1.2 | -9.3 | -2.9 | 10.4 | 97.8*
Cc1c(CCOC(=O)C23CC4CC(CC(C4)C2)C3)sc[n+]1Cc1ccccc1 | 0.0 | -2.1 | -7.6 | 7.6 | 20.4 | -4.4
CCC(C)N(C(=O)COC(=O)c1ccc(N)c([N+](=O)[O-])c1)C1CCS(=O)(=O)C1 (stereo not given) | / | / | / | -45.1 | / | /
S=C(NCC1CCCO1)N1CCN(c2ccccc2)CC1 (stereo not given) | -0.3 | -0.7 | 3.7 | -103.1 | 6.4 | 97.8*
COc1cc(Nc2ccc(C(=O)O)cc2[N+](=O)[O-])cc(OC)c1 | 0.1 | 2.4 | 8.8 | 3.7 | 6.9 | -23.3
CC(=O)OCCCNc1cc(SCc2ccco2)c2nonc2c1[N+](=O)[O-] | 0.2 | 93.6 | -0.8 | 33.7 | 93.2 | 89.9*
CN(C)C(=O)CNc1ccn2nc(-c3cccc(Cl)c3)cc2n1 | / | / | / | -14.1 | / | /
Cc1ccccc1CNC1CCCCC1 | 0.1 | -15.8 | 21.0 | 20.7 | 14.8 | /
CC1=NN(c2ccc(N)cc2)C(=O)C1 | 0.0 | 7.0 | 55.8* | 22.4 | 7.9 | 3.3
C1=C(c2ccccc2)CCN(c2nc3ccccc3n3cnnc23)C1 | 0.0 | -7.1 | 3.8 | 22.7 | 7.9 | 95.0*
C=CCc1ccc(OCC(O)COc2ccc(CC=C)cc2OC)c(OC)c1 | 0.0 | ? | 72.1* | -12.2 | -18.6 | -20.6
NC(=S)Nc1cccc2cnccc12 | 0.0 | 1.9 | -8.4 | 3.2 | 9.7 | -9.7
COc1ccc(NC(=O)CNS(=O)(=O)c2ccc3nc(C)sc3c2)c(OC)c1 | 0.0 | -1.1 | 4.2 | -2.2 | 9.1 | 98.8*
O=C(Nc1ccccc1)N(C1=NCCC1)c1ccccc1 | 0.0 | -4.5 | -1.4 | -12.8 | 5.1 | -5.6
CCC1CCC2(CC1)NC(=O)N(CC(=O)NCc1ccccc1Cl)C2=O (stereo not given) | -0.3 | / | / | -8.4 | / | -2.8
O=S(=O)(NCCCNS(=O)(=O)c1c(F)cccc1F)c1ccc2c(c1)OCCO2 | -0.3 | / | / | -4.1 | / | 0.6
CC(=O)Oc1ccc2c(=O)c(Oc3ccccc3)coc2c1OC(C)=O | -0.1 | 98.2* | 2.0* | 4.0 | -18.1 | 99.3*
Cc1cccc(CCN(C(=O)c2csnn2)C(C(=O)NC2CCCC2)c2ccco2)c1 (stereo not given) | -0.1 | -1.4 | 2.3 | 10.6 | -3.8 | 2.6
CCOC(=O)C1CCN(S(=O)(=O)c2cccc(-c3cn4cc(C)ccc4n3)c2)CC1 | 0.1 | 5.2 | 1.8 | -6.3 | -3.4 | -3.8
O=C(NNC(=O)C1C2CCC(C2)C1C(=O)O)c1ccc(Br)o1 (stereo not given) | 0.0 | -2.5 | 59.2* | / | -12.7 | /
COc1ccc(CN(CC(=O)NCC2CCCO2)C(=O)CCC(=O)Nc2nccs2)cc1 (stereo not given) | 0.1 | -5.6 | 6.2 | 6.9 | 8.4 | -1.7
SMILES | Efflux pump inh | eIF4H FP inh | PABP polyA inh | PABP1 MLLE inh | SUMO HTRF inh | ALR H2O2 inh
NS(=O)(=O)c1ccc(NC(=O)CSc2n[nH]c(=O)n2C2CC2)cc1 | -0.1 | / | / | 2.5 | / | -33.4
O=C(O)/C=C\C(=O)Nc1ccccc1C(=O)N1CCN(c2ccc(Cl)cc2)CC1 | -0.1 | -0.7 | -2.6 | 2.2 | 2.1 | 21.6
Cc1cc(-c2ccc(Cl)cc2Cl)c(C#N)c(=O)[nH]1 | 0.1 | 8.4 | 10.4 | -5.4 | 10.6 | -1.5
CC1(C(=O)NCCOc2ccccc2Cl)CC1(Cl)Cl (stereo not given) | 0.0 | 1.0 | -22.6 | 6.2 | -7.4 | -7.9
O=[N+]([O-])c1c(NCCCO)cc(Sc2nc3ccccc3s2)c2nonc12 | 1.1 | 4.9 | 14.1 | 22.9 | 95.5 | -35.0
CC1CC(C)C(=O)C(C(CC2CC(=O)NC(=O)C2)OC(=O)CC(=O)c2ccccc2)C1 (stereo not given) | / | / | / | -8.1 | / | /
COc1cccc(Nc2nc(NCCO)c3ccccc3n2)c1 | 0.2 | 4.6 | -2.2 | -5.7 | -9.1 | -10.0
N#Cc1cnn(-c2ccccc2)c1NC(=O)CN1CCN(c2ccccc2)CC1 | -0.2 | -7.4 | -10.4 | -2.6 | -12.5 | 96.5*
COc1ccc(S(=O)(=O)N2CCN(C(=O)c3cc(-c4ccc(C)cc4)n[nH]3)CC2)cc1 | -0.1 | -2.1 | -5.1 | 13.3 | 10.2 | 1.6
N=C(N)SCc1cn2ccccc2n1 | -0.4 | 9.2 | -1.8 | -4.2 | -15.1 | 97.6*
Cc1cc(=O)[nH]c2sc(C(=O)N3c4ccccc4CC3C)c(N)c12 (stereo not given) | 0.1 | / | / | -7.0 | / | 97.9*
N#Cc1cnc2ncnn2c1-c1ccccc1 | 0.1 | -11.7 | 6.3 | 13.3 | 13.0 | 5.8
O=C(CNC(=O)C1CCCCC1)NC1=NCCS1 | 0.0 | -6.8 | -2.4 | 39.7* | 30.9 | -4.8
CCC1C(=O)N=C(SCC(=O)Nc2ccc(S(N)(=O)=O)cc2)NC1=O (stereo not given) | -0.1 | -9.5 | ? | 21.4 | 20.2 | 99.5*
Cc1nc([N+](=O)[O-])c(Sc2nc3ccccc3n2C)n1Cc1ccccc1 | 0.6 | 11.7 | 44.6 | -42.0 | 3.8 | 98.1*
O=[N+]([O-])c1cc(C2Nc3cccc4cccc(c34)N2)ccc1Cl | 0.1 | 96.5 | -0.8 | 8.3 | 59.4* | 5.4
O=C(/C=C/c1ccc(OCCCF)cc1)Nc1ccnc(-c2cccnc2)n1 | -0.1 | 101.5* | + | -63.0 | 23.1 | -7.4
CCN1CCN(CC(=O)N/N=C/c2ccc(F)cc2F)CC1 | -0.4 | -4.9 | -13.1 | 16.1 | 17.1 | -0.6
O=C(CCN1C(=O)C2C3CC(C(Br)C3Br)C2C1=O)OCC(=O)c1cccc([N+](=O)[O-])c1 (stereo not given) | 0.1 | -9.9 | 5.5 | 14.2 | 2.1 | /
COc1ccc(C(=O)NCC(c2cccnc2)N2CCN(c3ccc(F)cc3)CC2)cc1OC (stereo not given) | -0.2 | -2.7 | -0.5 | -5.8 | 13.2 | 85.5*
N#Cc1ccccc1S(=O)(=O)N1CCNS(=O)(=O)c2ccccc21 | -0.1 | / | / | 2.0 | / | /
CCc1ccc(C(C)NC(=S)NC2CCCCC2)cc1 (stereo not given) | 0.1 | -2.4 | -1.5 | -24.4 | -5.3 | -3.4
N#Cc1c(NC(=O)CSc2ncccn2)oc(-c2ccccc2)c1-c1ccccc1 | 0.0 | / | / | 2.0 | / | 4.7
Oc1ccccc1Nc1nc(NCC2CCCO2)c2ccccc2n1 (stereo not given) | 0.0 | -4.2 | -10.7 | -4.9 | -0.1 | 98.8*
COc1cccc(/C=N/NC(=O)CN(C)S(=O)(=O)c2ccccc2)c1OC | 0.1 | / | / | 4.5 | / | /
Cc1cc(C)nc(SCc2ccc(C(=O)N/N=C3\CCCC(=O)C3)cc2)n1 | 0.0 | -2.9 | 10.1 | 4.1 | -1.4 | 53.0
Cc1ccc(C2CC(=O)Oc3cc(O)ccc32)cc1 (stereo not given) | 0.2 | 50.3* | 4.5* | 7.1 | 10.9 | 25.9
O=C(COc1nc2ccccc2nc1N1CCOCC1)Nc1cccc(S(=O)(=O)N2CCCCC2)c1 | -0.5 | 4.3 | 3.4 | -7.5 | -24.0 | 1.5
